In all, about 39,000 sequences were measured (“fluorescence intensity (a.u.)”: median about 4,300, highest 2% from about 39,000 on). Many of the other results were omitted from the sample, so the highest values are more common in it than they were.

The assay concerns the target T1, OsSMF1 (Oryza sativa, UniProt Q6ZLB0 1-436).
T1 sequence: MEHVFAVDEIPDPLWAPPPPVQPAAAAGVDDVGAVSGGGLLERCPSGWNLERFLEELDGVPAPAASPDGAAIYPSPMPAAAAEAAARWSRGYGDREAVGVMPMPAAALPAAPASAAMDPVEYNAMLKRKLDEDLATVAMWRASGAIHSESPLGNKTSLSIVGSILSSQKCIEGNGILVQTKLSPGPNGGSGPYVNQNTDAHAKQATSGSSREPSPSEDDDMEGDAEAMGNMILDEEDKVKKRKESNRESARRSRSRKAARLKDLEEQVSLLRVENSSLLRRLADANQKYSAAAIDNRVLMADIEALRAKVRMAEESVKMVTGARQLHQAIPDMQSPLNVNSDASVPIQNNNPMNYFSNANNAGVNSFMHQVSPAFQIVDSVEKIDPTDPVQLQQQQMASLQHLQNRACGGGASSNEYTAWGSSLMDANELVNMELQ
In words: protein-binding microarray (RPBM); PBS, 2% BSA, 51.3 ng/ul salmon testes DNA, 50 uM zinc acetate, 200 nM TF, 25 C, 1 h; high values mean tight binding. Conditions: protein: recombinant; tags: N-terminal polyhistidine and DsRed monomer fusion (pET32a); chain copies: 2; label: CyDye5-dUTP incorporated in the synthesized complementary strand; 3' TTTTT single-stranded linker to array surface; dsDNA, one strand shown. In a few lines: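 Binding signal here means per-feature fluorescence intensity in arbitrary units. The values were read on an Axon 4000B scanner after a custom Agilent array, double-stranded by primer extension with Cy5-dUTP, was incubated with 200 nM protein at 25 °C for 1 h in PBS with 2% BSA, salmon testes DNA and 50 µM zinc acetate, then washed. The proteins were transcription factors with an N-terminal polyhistidine tag and DsRed, expressed in E. coli BL21-CodonPlus and purified on Ni–NTA.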
In the case of “CCGGAAAATCTATCTGTGCTTATAAATAGCCATTATCCAACGGAGTCACCTAGTGCAG”, the binding signal is 57400 fluorescence intensity (a.u.).

With “ACCCACACCTCGTCCCCGTCACCTCCTATATCATCGTCATCGGAGTCACCTAGTGCAG”, the binding signal was 6470 fluorescence intensity (a.u.).

In the case of “GCCGCTTTTGCGAATTTTGCACGTAGACCCCTTGCCGCCCCGGAGTCACCTAGTGCAG”, the binding signal was 3330 fluorescence intensity (a.u.).

Regarding “TAAATCGATCCTACGTCACATGACAGACTGGACCCTTGTCCGGAGTCACCTAGTGCAG”, the binding signal is 10900 fluorescence intensity (a.u.).

Regarding “GTCAGTGGCTCAGTGCCACCCGTAGTGTACTGCCACTCCGCGGAGTCACCTAGTGCAG”, the binding signal was 3370 fluorescence intensity (a.u.).

“CTCCAGCATCGCCACCGGGTCCCCGTACGGGTTCTTCGGGCGGAGTCACCTAGTGCAG”: the binding signal was 3620 fluorescence intensity (a.u.).

For the sequence “TATGATTTTAAATTCGTCATACTCTAGTTAGCCTAGAAAACGGAGTCACCTAGTGCAG”, the binding signal was 3430 fluorescence intensity (a.u.).

In the case of “CGCGGCGGCGGCGGCGCGAAGGCACGTGGCACGGCGCCGCCGGAGTCACCTAGTGCAG”, the binding signal was 3420 fluorescence intensity (a.u.).

“GGGATGGCCAGATTGGAACTCAGCAGACTCGCTGATGACTCGGAGTCACCTAGTGCAG”: the binding signal is 3800 fluorescence intensity (a.u.).

Regarding “CACCACCACCACGACGCCAACGTCAACGGCGAGGACCAAGCGGAGTCACCTAGTGCAG”, the binding signal was 3270 fluorescence intensity (a.u.).

As for “AAAGAATGACGATATGATGTGAGAAGTTTGTGAAGACTTGCGGAGTCACCTAGTGCAG”, the binding signal is 41100 fluorescence intensity (a.u.).

Turning to “GCGCCGCTCCGTGTCCCTCCCAATCCGAACCGTTTCGCGCCGGAGTCACCTAGTGCAG”, the binding signal is 3500 fluorescence intensity (a.u.).

As to “CCACGCGGACACTGACACGTCATCATCGTGTTCGTTTCCTCGGAGTCACCTAGTGCAG”, the binding signal is 39300 fluorescence intensity (a.u.).

Regarding “GCCATCCAACTATTTTCATGGATCAACATCATAGTAGTATCGGAGTCACCTAGTGCAG”, the binding signal is 3140 fluorescence intensity (a.u.).

Regarding “CCGCGCCGTCCCTCCTGACGCGGCGTCTCGCCGCCGCCGCCGGAGTCACCTAGTGCAG”, the binding signal is 3780 fluorescence intensity (a.u.).

For “GCTTTGGAACTCCTTTAGATTATAATCCAACTCAATTCAACGGAGTCACCTAGTGCAG”, the binding signal is 4590 fluorescence intensity (a.u.).

Regarding “ACATTACCAAATTTTAACAATGCCAAAATTTTGGTAAGGTCGGAGTCACCTAGTGCAG”, the binding signal is 3450 fluorescence intensity (a.u.).

For the sequence “TTCAAGTCCACATGGTGCTGACGTGAAACTGTCACATACACGGAGTCACCTAGTGCAG”, the binding signal was 7250 fluorescence intensity (a.u.).

On to “AATAAGTAAGGTGGTTTTAAAATTTGGGGAGAGCTAACAGCGGAGTCACCTAGTGCAG”, for which the binding signal was 39100 fluorescence intensity (a.u.).

On to “TATTAATTTCCAAATAAATTGCTATGTCAATGCCACGTCACGGAGTCACCTAGTGCAG”, for which the binding signal is 40900 fluorescence intensity (a.u.).

In the case of “ACCAACCAACCAACCAACCAACCAAGCCTCCCAACTCCATCGGAGTCACCTAGTGCAG”, the binding signal is 3810 fluorescence intensity (a.u.).

Consider “TTTGAGCGCCGCTCGACTATGTCATGAAGCAACGTGGCACCGGAGTCACCTAGTGCAG”, for which the binding signal is 7750 fluorescence intensity (a.u.).

Consider “CCACGCTATCCCATGCGATTCGAGAAGGTTCCACACACACCGGAGTCACCTAGTGCAG”, for which the binding signal is 41300 fluorescence intensity (a.u.).

Take “CTTTGTCTTAGTATGGTGACTGGTTGCAAATTGATTTGGTCGGAGTCACCTAGTGCAG”: the binding signal was 3410 fluorescence intensity (a.u.).

With “CCAAAGCTGCGCAGCACCCTGAACGGCACCACACCACGGACGGAGTCACCTAGTGCAG”, the binding signal was 57400 fluorescence intensity (a.u.).

On to “ACAAGCCACGTAGGCGCCACGTCAGCCAAAACCGCCTTCACGGAGTCACCTAGTGCAG”, for which the binding signal was 44100 fluorescence intensity (a.u.).

In the case of “GGATGATGTGACTTAATAACAGAAGAGAGAAATAATATTACGGAGTCACCTAGTGCAG”, the binding signal is 40600 fluorescence intensity (a.u.).

“CGGGAGGGGAGGGGAATGGATGTGGGGAGGAGAGAGACTGCGGAGTCACCTAGTGCAG”: the binding signal was 4600 fluorescence intensity (a.u.).

With “TCCCGATCGACGCGTGCATGGCGGCGAGCCTTCTGTCCCACGGAGTCACCTAGTGCAG”, the binding signal is 3330 fluorescence intensity (a.u.).

Consider “CTAGAAGTTACCAAGGTACCAGAGCAGACACCTAAGCAGCCGGAGTCACCTAGTGCAG”, for which the binding signal is 3370 fluorescence intensity (a.u.).

As for “CTCCCTTCCCTTCCCTTCCTCTCGCCGAACCAACGCGGAACGGAGTCACCTAGTGCAG”, the binding signal was 3360 fluorescence intensity (a.u.).

On to “ACTCCGGTCCAGGAAAATTATTCCTATAGTAATGTAATAACGGAGTCACCTAGTGCAG”, for which the binding signal was 42900 fluorescence intensity (a.u.).

Take “TGTGGTGTGTGTGTGGCTGAAACCGCGAGGCCGCCGCGAGCGGAGTCACCTAGTGCAG”: the binding signal was 3440 fluorescence intensity (a.u.).

Regarding “TTATTTTGGAACTGGACCTATCTAATTTCTCCTAGTCAGACGGAGTCACCTAGTGCAG”, the binding signal is 3780 fluorescence intensity (a.u.).

In the case of “GACATGAATTTTCCATCATATATTCATGCGGTTCATTATGCGGAGTCACCTAGTGCAG”, the binding signal was 4430 fluorescence intensity (a.u.).

As for “GGGTGAGTGTGTGTTGTGCGTTGTGAGTGTGTATGTGTTTCGGAGTCACCTAGTGCAG”, the binding signal was 3730 fluorescence intensity (a.u.).

Consider “GCGTGGCCACATCAGCCTCCTCTCTCCCTTCCTCATCTCTCGGAGTCACCTAGTGCAG”, for which the binding signal is 14700 fluorescence intensity (a.u.).

On to “ACAGGAGCACCATCAACAGCTGACAACTTGGCATTGGTATCGGAGTCACCTAGTGCAG”, for which the binding signal is 3680 fluorescence intensity (a.u.).

Take “GGGCCCAGCAGGTTCCTAGTAGACTTCGTCGTAGTGGGACCGGAGTCACCTAGTGCAG”: the binding signal is 8310 fluorescence intensity (a.u.).

Consider “AGACAAATAATTCCCTTTGCCATGCCTGTCAGTTAGGGAACGGAGTCACCTAGTGCAG”, for which the binding signal was 3500 fluorescence intensity (a.u.).

As for “AGAAAACCTACACCCCGGGCTTCCGTTGCAACGTGACAACCGGAGTCACCTAGTGCAG”, the binding signal is 13300 fluorescence intensity (a.u.).

Take “TAGCATAGCCAACTGCTGACTCCAAATTATCTATAGTCAACGGAGTCACCTAGTGCAG”: the binding signal was 3850 fluorescence intensity (a.u.).
